Compounds without any hit were thinned out: in the full panel of roughly 83,000, 20% have a hit.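 Growth was measured after 48 h exposure to one concentration of compound in 96-well plates. Values under 10 count as active.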 Activity calls are given as the source filed them.
What was measured:
Assay in all cases: NCI-60 one-dose screen, 48 h (100 = growth as untreated, 0 = no growth, -100 = all killed)
Settings in all cases: 10 µM unless noted
HCT-15 colon = tested on: HCT-15 colon
HT29 colon = tested on: HT29 colon
SNB-19 CNS = tested on: SNB-19 CNS
U251 CNS = tested on: U251 CNS
PC-3 prostate = tested on: PC-3 prostate
SK-MEL-5 melanoma = tested on: SK-MEL-5 melanoma
UACC-62 melanoma = tested on: UACC-62 melanoma
SK-MEL-28 melanoma = tested on: SK-MEL-28 melanoma
SK-MEL-2 melanoma = tested on: SK-MEL-2 melanoma
EKVX NSCLC = tested on: EKVX NSCLC
SN12C renal = tested on: SN12C renal
TK-10 renal = tested on: TK-10 renal
ACHN renal = tested on: ACHN renal
CAKI-1 renal = tested on: CAKI-1 renal
A498 renal = tested on: A498 renal
CCRF-CEM leukemia = tested on: CCRF-CEM leukemia
MOLT-4 leukemia = tested on: MOLT-4 leukemia
LOX IMVI melanoma = tested on: LOX IMVI melanoma
UO-31 renal = tested on: UO-31 renal

Measured: growth

COc1ccc(S(=O)(=O)NCCCNc2nccc(-c3c(-c4cccc([N+](=O)[O-])c4)nc4sccn34)n2)cc1
inactive: HCT-15 colon 30.9% | HT29 colon 31.1% | SNB-19 CNS 74.6% | U251 CNS 71.8% | PC-3 prostate 23.9% | UACC-62 melanoma 10.1% | SK-MEL-28 melanoma 61.4% | SK-MEL-2 melanoma 41.4% | EKVX NSCLC 57.2% | SN12C renal 42.8% | TK-10 renal 89.1% | ACHN renal 33.8% | CAKI-1 renal 34.9% | A498 renal 46.2% | CCRF-CEM leukemia 18.7% | MOLT-4 leukemia 22.5%
active: SK-MEL-5 melanoma -20.5%

CCCC(=O)Oc1ccc(/C(=C(\C)c2ccccc2)c2ccc(OCCN(CC)CC)cc2)cc1
active: HT29 colon 5.74%
inactive: HCT-15 colon 49.7% | SNB-19 CNS 85.7% | U251 CNS 65.1% | PC-3 prostate 60.7% | UACC-62 melanoma 80.4% | LOX IMVI melanoma 79.8% | SK-MEL-28 melanoma 68.3% | SK-MEL-2 melanoma 97.2% | EKVX NSCLC 99.3% | SN12C renal 86.3% | UO-31 renal 51.4% | TK-10 renal 86% | ACHN renal 90.7% | CAKI-1 renal 96.9% | A498 renal 93.7% | CCRF-CEM leukemia 69.7% | MOLT-4 leukemia 53.7%

CCC1=CCC[C@@]2(C)CCC[C@@]3(C)CCCC(C)(C)[C@]1([O-])[O+]32
inactive: HCT-15 colon 108% | HT29 colon 102% | SNB-19 CNS 102% | U251 CNS 103% | PC-3 prostate 96.5% | SK-MEL-5 melanoma 101% | UACC-62 melanoma 103% | SK-MEL-2 melanoma 110% | SN12C renal 106% | UO-31 renal 100% | TK-10 renal 109% | ACHN renal 105% | CAKI-1 renal 94.7% | A498 renal 83.3% | CCRF-CEM leukemia 127% | MOLT-4 leukemia 104%

CCC(=O)Oc1ccc(/C(=C(/C)Cc2cccc(OC)c2)c2ccc(OCCN(C)C)cc2)cc1
inactive: HCT-15 colon 48.2% | HT29 colon 43.7% | SNB-19 CNS 92.6% | U251 CNS 71.3% | PC-3 prostate 85.5% | UACC-62 melanoma 103% | LOX IMVI melanoma 73.4% | SK-MEL-28 melanoma 110% | SK-MEL-2 melanoma 100% | EKVX NSCLC 94.4% | SN12C renal 85.9% | UO-31 renal 67.4% | TK-10 renal 99.4% | ACHN renal 99.5% | CAKI-1 renal 91.3% | A498 renal 84.4% | CCRF-CEM leukemia 42.8% | MOLT-4 leukemia 68.4%

COc1ccc(-c2ccc(-c3ccc(-c4ccc(C(=N)N)cc4)s3)s2)cc1OC
active: HCT-15 colon -68.8% | HT29 colon -60.2% | EKVX NSCLC -8.09% | TK-10 renal -78.8%
inactive: SNB-19 CNS 87.7% | U251 CNS 46.4% | PC-3 prostate 70.6% | SK-MEL-5 melanoma 93.8% | UACC-62 melanoma 94.1% | SK-MEL-28 melanoma 93% | SK-MEL-2 melanoma 105% | SN12C renal 91.7% | UO-31 renal 74.4% | ACHN renal 95.5% | CAKI-1 renal 93.2% | A498 renal 48.6% | MOLT-4 leukemia 14.6%

COc1ccc(/C=C2\Oc3cc(OCCCN4CCCC4)ccc3C2=O)cc1
inactive: HCT-15 colon 26.3% | HT29 colon 17% | SNB-19 CNS 92.4% | U251 CNS 82.7% | PC-3 prostate 85.5% | UACC-62 melanoma 100% | LOX IMVI melanoma 13.3% | SK-MEL-28 melanoma 103% | SK-MEL-2 melanoma 100% | EKVX NSCLC 89.6% | SN12C renal 90.4% | UO-31 renal 73.9% | TK-10 renal 95.2% | ACHN renal 92.6% | CAKI-1 renal 91.6% | CCRF-CEM leukemia 52.3% | MOLT-4 leukemia 72.2%

Cn1cc(-c2cnc3ccc(NC(=O)Nc4ccc(F)c(Br)c4)cc3n2)cn1
active: PC-3 prostate 0.663% | UACC-62 melanoma -41.2% | LOX IMVI melanoma 4.06% | SK-MEL-2 melanoma -3.42% | CCRF-CEM leukemia 4.33% | MOLT-4 leukemia -21.2%
inactive: HCT-15 colon 19.3% | HT29 colon 40% | SNB-19 CNS 57.7% | U251 CNS 44.9% | SK-MEL-28 melanoma 50.1% | EKVX NSCLC 29.7% | SN12C renal 46.1% | UO-31 renal 16.9% | TK-10 renal 52% | ACHN renal 20.2% | CAKI-1 renal 12.8% | A498 renal 16.5%

COc1cccc(/C=C2\Oc3cc(OCCCN4CCCC4)ccc3C2=O)c1OC
inactive: HCT-15 colon 76.2% | HT29 colon 48.6% | SNB-19 CNS 102% | U251 CNS 93.2% | PC-3 prostate 91.9% | UACC-62 melanoma 98.9% | LOX IMVI melanoma 89.2% | SK-MEL-28 melanoma 105% | SK-MEL-2 melanoma 105% | EKVX NSCLC 93% | SN12C renal 95.2% | UO-31 renal 79.3% | TK-10 renal 104% | ACHN renal 102% | CAKI-1 renal 93.1% | CCRF-CEM leukemia 85.1% | MOLT-4 leukemia 91.5%

C=CCn1c2ccccc2c2c3c(c4c5ccccc5n(CC=C)c4c21)C(=O)N(O)C3=O
inactive: HCT-15 colon 35.5% | HT29 colon 19.2% | SNB-19 CNS 36.1% | U251 CNS 11.5% | PC-3 prostate 21.8% | SK-MEL-2 melanoma 70.4% | EKVX NSCLC 66% | TK-10 renal 50.8% | A498 renal 23.7% | CCRF-CEM leukemia 10.2%
active: SK-MEL-5 melanoma -48.5% | LOX IMVI melanoma -81.2% | SN12C renal 9.32% | UO-31 renal -47% | ACHN renal -33.6% | CAKI-1 renal -70.6% | MOLT-4 leukemia -10.4%

COc1ccc(/C=C2\Oc3cc(OCCCN4CCCC4)ccc3C2=O)c(OC)c1
active: LOX IMVI melanoma -27.7%
inactive: HCT-15 colon 17.8% | HT29 colon 10.2% | SNB-19 CNS 74.4% | U251 CNS 54.4% | PC-3 prostate 66.8% | UACC-62 melanoma 99.3% | SK-MEL-28 melanoma 105% | SK-MEL-2 melanoma 103% | EKVX NSCLC 96.1% | SN12C renal 91.8% | UO-31 renal 74.9% | TK-10 renal 103% | ACHN renal 91.4% | CAKI-1 renal 91.9% | CCRF-CEM leukemia 11.9% | MOLT-4 leukemia 32.7%

CCN(CC)c1ccc(/C=C2\Oc3ccc(O)c(I)c3C2=O)cc1
inactive: HCT-15 colon 37% | HT29 colon 72.4% | SNB-19 CNS 49.7% | U251 CNS 49.1% | PC-3 prostate 52.8% | UACC-62 melanoma 49.8% | LOX IMVI melanoma 34.2% | SK-MEL-28 melanoma 74.3% | SK-MEL-2 melanoma 62.3% | EKVX NSCLC 73.3% | SN12C renal 76.9% | UO-31 renal 46.3% | TK-10 renal 74.2% | ACHN renal 54.9% | CAKI-1 renal 68.4% | CCRF-CEM leukemia 13.3% | MOLT-4 leukemia 16.4%

Cc1[nH]c2ccc(F)cc2c1CCNC(=O)C1CCN(C(=O)c2ccccc2)CC1
inactive: HCT-15 colon 94.4% [25 µM] | HT29 colon 95.2% [25 µM] | SNB-19 CNS 86.3% [25 µM] | U251 CNS 90.7% [25 µM] | PC-3 prostate 71% [25 µM] | SK-MEL-5 melanoma 76% [25 µM] | UACC-62 melanoma 82.5% [25 µM] | SK-MEL-28 melanoma 96.4% [25 µM] | SK-MEL-2 melanoma 98.9% [25 µM] | EKVX NSCLC 77.9% [25 µM] | SN12C renal 94.5% [25 µM] | UO-31 renal 67.6% [25 µM] | TK-10 renal 91.1% [25 µM] | ACHN renal 97% [25 µM] | CAKI-1 renal 68.2% [25 µM] | A498 renal 56.2% [25 µM] | MOLT-4 leukemia 88% [25 µM]

N#Cc1c(-c2ccccc2)cc(-c2ccccc2)n(CC(=O)NO)c1=O
inactive: HCT-15 colon 16.8% | HT29 colon 33.5% | SNB-19 CNS 77% | U251 CNS 52.5% | PC-3 prostate 34.9% | UACC-62 melanoma 64.5% | SK-MEL-28 melanoma 75.7% | SK-MEL-2 melanoma 34.5% | EKVX NSCLC 41.7% | SN12C renal 47.8% | UO-31 renal 25.2% | TK-10 renal 73.1% | ACHN renal 43.3% | CAKI-1 renal 20.8%
active: LOX IMVI melanoma -90.5% | CCRF-CEM leukemia -19.2% | MOLT-4 leukemia -5.67%

CC[N+](CC)=c1cc2oc3cc(N(C)C)ccc3nc-2cc1C
inactive: HCT-15 colon 47.4% | HT29 colon 28.3% | SNB-19 CNS 31.8% | PC-3 prostate 10.8% | UACC-62 melanoma 62.7% | SK-MEL-2 melanoma 19.4% | TK-10 renal 54.6% | ACHN renal 73% | CAKI-1 renal 46.7% | A498 renal 99.2% | CCRF-CEM leukemia 28.2% | MOLT-4 leukemia 21.8%
active: U251 CNS 1.74% | SK-MEL-5 melanoma 7.58% | EKVX NSCLC 3.38% | SN12C renal 6.42%

Oc1ccc2cc(Br)ccc2c1-c1c(O)ccc2cc(Br)ccc12
inactive: HCT-15 colon 67.7% | HT29 colon 11.2% | SNB-19 CNS 78.3% | U251 CNS 65% | PC-3 prostate 42.1% | UACC-62 melanoma 61.4% | LOX IMVI melanoma 61.8% | SK-MEL-28 melanoma 65.5% | SK-MEL-2 melanoma 74.9% | EKVX NSCLC 57.6% | SN12C renal 60.7% | UO-31 renal 24.3% | TK-10 renal 52% | ACHN renal 23.1% | CAKI-1 renal 40.2% | A498 renal 72% | CCRF-CEM leukemia 45% | MOLT-4 leukemia 40.2%

O=C(NNC(=O)N1c2ccccc2C=Cc2ccccc21)c1ccccc1
inactive: HCT-15 colon 101% | HT29 colon 103% | SNB-19 CNS 100% | U251 CNS 109% | PC-3 prostate 98.5% | UACC-62 melanoma 101% | LOX IMVI melanoma 104% | SK-MEL-28 melanoma 102% | SK-MEL-2 melanoma 119% | EKVX NSCLC 91.7% | SN12C renal 102% | UO-31 renal 96% | TK-10 renal 96% | ACHN renal 102% | CAKI-1 renal 97.3% | A498 renal 103% | CCRF-CEM leukemia 98.9% | MOLT-4 leukemia 102%

CC(C)(C)c1[nH]nc2c1C(c1cc3ccccc3[nH]c1=O)Nc1cc(C(=O)Nc3ccc(Cl)cc3)ccc1N2 (stereo not given)
inactive: HCT-15 colon 98.8% | HT29 colon 91.3% | SNB-19 CNS 90.5% | U251 CNS 60.5% | PC-3 prostate 61.4% | SK-MEL-5 melanoma 70.2% | UACC-62 melanoma 73.1% | SK-MEL-28 melanoma 81.7% | SK-MEL-2 melanoma 77.9% | SN12C renal 71.1% | TK-10 renal 105% | ACHN renal 84.2% | CAKI-1 renal 94.9% | A498 renal 66.3% | MOLT-4 leukemia 18.5%

— PubChem BioAssay (NCI)
